Here are results for one molecule from PubChem BioAssay AID504400 (The Scripps Research Institute Molecular Screening Center, 2011).

A number with no mark means an inactive call. How the calls were made is not given here.

The assay relates to Imidazoline I2. The assay is described as follows: CYP450 and receptor off-target profile – biochemical, Ricerca HitProfilingScreen, selectivity assay for S1P4 agonist project, late-stage follow-up (AID 504400). The settings on record: Ricerca radioligand binding/enzyme panel plus CYP450, Central, at 10 µM, stronger effect = higher value.

Turning to `Clc1ccc(OCCOc2ccc(Br)nc2Br)c(Cl)c1`, the inhibition was 9%.
